Measured values: the supplement of paper PMC11732987, “Enantioselective OTUD7B fragment discovery through chemoproteomics screening and high-throughput optimisation” (Communications Chemistry, 2025)
Values without a mark were called inactive.

target: USP14 (UniProt P54578); assay: log2 ratio of Biotin-Ahx-Ub-VS probe labelling (fragment/DMSO); higher = less target engagement (more negative = stronger competition), active = hit call of the paper (q ≤ 0.05, log2 ratio ≤ -1); conditions: compound concentration: 200 uM; treatment time: 3 h
Sequence (P54578 whole entry, the tested form may be a part): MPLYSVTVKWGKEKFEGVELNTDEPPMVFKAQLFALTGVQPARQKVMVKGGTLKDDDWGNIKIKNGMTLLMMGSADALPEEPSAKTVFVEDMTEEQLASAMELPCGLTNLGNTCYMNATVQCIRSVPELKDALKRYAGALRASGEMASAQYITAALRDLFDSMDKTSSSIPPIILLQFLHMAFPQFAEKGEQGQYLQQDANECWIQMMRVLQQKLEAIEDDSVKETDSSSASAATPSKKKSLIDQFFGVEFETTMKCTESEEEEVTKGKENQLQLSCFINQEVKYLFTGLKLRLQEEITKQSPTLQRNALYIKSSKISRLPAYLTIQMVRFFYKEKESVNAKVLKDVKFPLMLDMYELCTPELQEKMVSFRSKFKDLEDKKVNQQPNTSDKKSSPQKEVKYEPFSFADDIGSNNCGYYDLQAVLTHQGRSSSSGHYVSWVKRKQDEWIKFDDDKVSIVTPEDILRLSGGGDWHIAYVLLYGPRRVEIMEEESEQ
Procedure: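 Competitive ABPP in HEK293T cell lysate. Lysates were treated with each chloroacetamide fragment at 200 µM for 3 h, then with Biotin-Ahx-Ub-VS (0.5 µM, 1 h), NeutrAvidin-enriched and analysed by diaPASEF LC-MS/MS. Protein LFQ was median-normalised; average log2 ratio is fragment/DMSO from an unpaired t-test (n=3 treated, n=44 DMSO). Hits: q ≤ 0.05, log2 ratio ≤ -1, unique peptides ≥ 2.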

| SMILES | log2 ratio of Biotin-Ahx-Ub-VS probe labelling |
| --- | --- |
| Cl.O=C(CCl)N1CCc2ncncc2C1 | -0.0964 |
| Cl.O=C(CN1CCN(C(=O)CCl)CC1)Nc1ccc(F)cc1 | -0.0648 |
| CS(=O)(=O)c1ccc(NC(=O)CCl)cc1 | 0.0136 |
| O=C(CCl)Nc1cccc(C(=O)N2CCSCC2)c1 | -0.335 |
| CC(NC(=O)CCl)c1cnn(C2CC2)c1 (stereo not given) | -0.778 |
| O=C(CCl)N1CCc2[nH]c3ccccc3c2C1 | -1.05 (active) |
| CCCn1nccc1NC(=O)CCl | -0.663 |
| O=C(CCl)N1CCC2(CCC(O)CC2)CC1 | 0.0657 |
| N#Cc1cnn(-c2ccccc2)c1NC(=O)CCl | -0.345 |
| N#Cc1ccc(Cl)cc1NC(=O)CCl | -0.283 |
| Cc1cc(NC(=O)CCl)n(-c2ccccc2)n1 | 0.0764 |
| Cc1n[nH]c(=O)c2c(NC(=O)CCl)oc(C)c12 | 0.0281 |
| O=C(CCl)NCc1ccc(Cl)cc1 | -0.109 |
| Cc1ccccc1C1(CNC(=O)CCl)CCOCC1 | -0.0489 |
| O=C(CCl)Nc1ccc2c(c1)OC(F)(F)O2 | -0.0555 |
| O=C(CCl)N1CCC(c2noc3cc(F)ccc23)CC1 | -0.337 |
| CN1C(=O)c2ccc(NC(=O)CCl)cc2C1=O | -0.292 |
| CC(=O)Nc1ccc(NC(=O)CCl)cc1 | 0.0669 |
| CC(NC(=O)CCl)c1noc(Cc2ccccc2)n1 (stereo not given) | -0.411 |
| O=C(CCl)N1CCN(c2nc3ccccc3o2)CC1 | -0.836 |

| SMILES | log2 ratio of Biotin-Ahx-Ub-VS probe labelling |
| --- | --- |
| O=C(CCl)N1CCCC2CCCCC21 (stereo not given) | -0.25 |
| Cl.Cn1nccc1C(NC(=O)CCl)c1ccccc1 (stereo not given) | -0.0812 |
| O=C(CCl)N1c2ccccc2NC(=O)C12CCCC2 | -0.661 |
| C[C@@H](NC(=O)CCl)c1cccc(C#N)c1 | -0.243 |
| NC(=O)C1CCCCN1C(=O)CCl (stereo not given) | -0.15 |
| Cc1ccc(N2CCC(NC(=O)CCl)C2=O)cc1 (stereo not given) | -0.0106 |
| Cl.Cn1nc2c(c1CNC(=O)CCl)CCCC2 | -0.00316 |
| O=C(CCl)NCCC1COCCO1 (stereo not given) | -0.27 |
| Cc1cccc(C)c1NC(=O)CCl | -0.289 |
| O=C(CCl)NCCc1cccc2ccccc12 | 0.0871 |
| O=C(CCl)N1CCC(OCc2ccccc2F)CC1 | 0.0975 |
| Cc1ccc(N(C(=O)CCl)C2C=CS(=O)(=O)C2)cc1 (stereo not given) | -0.0859 |
| Cc1cccc(NC(=O)[C@@H]2CCCN2C(=O)CCl)n1 | -0.519 |
| O=C(CCl)N[C@H]1CC[C@@H](CO)CC1 | -0.814 |
| Cc1noc(N2CCN(C(=O)CCl)CC2)n1.Cl | 0.347 |
| CC1CN(c2ccc(NC(=O)CCl)cc2)CC(C)O1 (stereo not given) | -0.0454 |
| O=C(CCl)NCc1ccc(N2CCOCC2)c(F)c1 | 0.1 |
| O=C(CCl)NCc1cccc(F)c1 | -0.167 |
| Cc1cccn2cc(CCNC(=O)CCl)nc12.Cl | -0.461 |
| N#Cc1ccccc1N1CCN(C(=O)CCl)CC1 | -0.673 |
